We go through 35 molecules from PubChem BioAssay (NCATS).

Inconclusive results are not listed. Where a call stands in place of a potency, no number is given. Activity calls are given as the source filed them. Calls come from the whole dose curve; as a rule, active = well fitted curve in the direction sought with a large enough effect; inconclusive = small, poorly fitted or top-dose-only effect, or another doubt; inactive = no such curve, though single readings can be large; an effect the other way counts as inactive or inconclusive.

Calcium and integrin-binding protein 1 (Homo sapiens), sequence (Q99828 whole entry, looked up): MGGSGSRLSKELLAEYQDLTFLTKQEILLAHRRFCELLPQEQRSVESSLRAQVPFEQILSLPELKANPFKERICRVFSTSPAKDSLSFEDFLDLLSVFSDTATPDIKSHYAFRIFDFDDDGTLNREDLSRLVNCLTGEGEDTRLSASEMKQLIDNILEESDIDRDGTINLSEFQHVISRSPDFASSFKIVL

In one assay the target is Calcium and integrin-binding protein 1 (Homo sapiens) (UniProt Q99828). The assay is described as follows: Primary qHTS for Identification of Calcium Integrin Binding Protein 1 (CIB1) Competitor (AID 1508620).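 Note: GST tagged CIB1 binding a fluorescein labelled alphaIIb integrin peptide tracer; top concentration of the series differs between compounds.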 As to conditions: CIB1-GST / FITC-alphaIIb peptide fluorescence polarization; series mostly up to 57.7 µM. An outline of the steps:
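Fluorescence polarization competition: GST-tagged CIB1 (1 uM final) preincubated with compound 15 min at room temperature, then FITC-labelled alphaIIb peptide (100 nM final) added. After 15 min at room temperature, polarization read at Ex 480/Em 540.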
Consider `COc1ccc(-n2nc(C(N)=O)c3c2C(=O)N(c2ccc(N4CCCCC4=O)cc2)CC3)cc1`, for which the outcome was inactive. The same measure, in the same setting: in the case of `CNC(=O)c1cc(Oc2ccc(NC(=O)Nc3cc(C(C)(C)C)nn3-c3ccc4ncccc4c3)c(F)c2)ccn1` it was “inactive”. `Nc1ncnc2c1c(-c1cnc3[nH]ccc3c1)nn2C1CCCC1`: the outcome was inactive. Take `CN(C)c1nc(Cc2ccc(NC(=O)c3ccc4ccccc4c3)cc2)nc(Cl)c1CC(=O)O`: the outcome was inactive. As to `CN(c1ncccc1CNc1nc(Nc2ccc3c(c2)CC(=O)N3)ncc1C(F)(F)F)S(C)(=O)=O`, the result was inactive. Take `COc1cc2c(Nc3ccc(NC(=O)c4ccccc4)cc3)ncnc2cc1OCCCN1CCOCC1`: the outcome was inactive. For `C[C@@H](Oc1cc(-n2cnc3ccc(CN4CCN(C)CC4)cc32)sc1C(N)=O)c1ccccc1C(F)(F)F`, the outcome was inactive.

`Cc1cn2cc(C(=O)N(C)CCO)cc(N[C@@H]3CCOc4cccc(C)c43)c2n1`: the result was inactive.

Turning to `C1Cc2[nH]nc(-c3nn[nH]n3)c2C1`, the result was inactive. Still for that read-out and setting: in the case of `Nc1nc(Nc2ccc(S(N)(=O)=O)cc2)nn1C(=O)c1c(F)cccc1F` it was “inactive”; in that of `COc1ccc(F)c(F)c1C(=O)c1cnc(NC2CCN(S(C)(=O)=O)CC2)nc1N`, “inactive”. With `CCc1cc2c(cc1N1CCC(N3CCOCC3)CC1)C(C)(C)c1[nH]c3cc(C#N)ccc3c1C2=O`, the result was inactive. With `CC[C@@H]1C(=O)N(C)c2cnc(Nc3ccc(C(=O)NC4CCC(N5CCN(CC6CC6)CC5)CC4)cc3OC)nc2N1C(C)C` (stereo not given in full), the outcome was inactive. On to `Cc1[nH]nc2ccc(-c3cncc(OC[C@@H](N)Cc4ccccc4)c3)cc12`, for which the result was inactive. Same read-out and setting: to `Cc1ccc(NC(=O)C2(c3ccc4c(c3)OC(F)(F)O4)CC2)nc1-c1cccc(C(=O)O)c1` belongs “inactive”; to `CCn1nnc2c(N3CCOCC3)nc(-c3ccc(NC(=O)Nc4ccc(C(=O)N5CCN(C)CC5)cc4)cc3)nc21`, “inactive”. Same read-out and setting: in the case of `C=CC(=O)Nc1cccc(Oc2nc(Nc3ccc(N4CCN(C)CC4)cc3OC)ncc2Cl)c1` it was “inactive”; in that of `Cc1cnc(-c2cnc(NCCNc3ccc(C#N)cn3)nc2-c2ccc(Cl)cc2Cl)[nH]1`, “inactive”.

Turning to `COc1ccc(-c2cc3c(C)nc(N)nc3n(C3CCC(OCCO)CC3)c2=O)cn1` (stereo not given), the outcome was inactive.

Regarding `CCN1CCN(CC(=O)Nc2ccc(-c3cccc4c(=O)cc(N5CCOCC5)oc34)c3sc4ccccc4c23)CC1`, the result was inactive. For the molecule `Nc1ccc(S(=O)(=O)Nc2ncccn2)cc1`, the outcome was inactive. The same measure, in the same setting: in the case of `COc1cc(C)c(Sc2cnc(NC(=O)c3ccc(CNC(C)C(C)C)cc3)s2)cc1C(=O)N1CCN(C(C)=O)CC1` (stereo not given) it was “inactive”; in that of `Cn1cc(-c2ccncc2)c(-c2ccc(OCc3ccc4ccccc4n3)cc2)n1`, “inactive”; in that of `O=C(O)C1(Cc2cccc(Nc3nccs3)n2)CCC(Oc2cccc(Cl)c2F)CC1` (stereo not given), “inactive”.

On to `C=CC(=O)Nc1cccc(Oc2nc(Nc3ccc(N4CCN(C)CC4)cc3)ncc2Cl)c1`, for which the result was inactive. In the case of `CNC(=O)c1ccc(N2C(=S)N(c3cnc(C#N)c(C(F)(F)F)c3)C(=O)C23CCC3)cc1F`, the outcome was inactive. For `CC(C)(C)OC(=O)Nc1ccc(-c2cc(C(=O)NCCCCCCC(=O)NO)no2)cc1`, the result was inactive.

For the molecule `CCCCOc1c(C(=O)c2c(F)cc(C)cc2F)cnc2n[nH]cc12`, the result was inactive. For the molecule `Nc1ccn([C@@H]2CS[C@H](CO)O2)c(=O)n1`, the outcome was inactive.

For `CN(C1CCc2c(c3ccccc3n2CC(=O)O)C1)S(=O)(=O)c1ccc(F)cc1` (stereo not given), the outcome was inactive. Same read-out and setting: to `COc1cc(C(=O)N2CCC(N3CCN(C)CC3)CC2)ccc1Nc1ncc2c(n1)N(C)c1ccccc1C(=O)N2C` belongs “inactive”; to `CCCNC(=O)Nc1ccc(Oc2ncnc3cc(OC)c(OC)cc23)cc1Cl`, “inactive”. With `Nc1ccc(C(=O)c2cc3c(ccc4ccccc43)[nH]2)cc1`, the result was inactive. Regarding `COc1cc2c(cc1-c1c(C)noc1C)ncc1[nH]c(=O)n([C@H](C)c3ccccn3)c12`, the result was inactive. Same read-out and setting: in the case of `O=C(O)c1ccc2c(c1)nc(Nc1cccc(Cl)c1)c1ccncc12` it was “inactive”.

Tested on in another assay: not listed separately
The assay is described as follows: Primary qHTS for small molecule stabilizers of the endoplasmic reticulum resident proteome: Secreted ER Calcium Modulated Protein (SERCaMP) assay (AID 1508630). The note with it: SH-SY5Y GLuc-SERCaMP (Gaussia luciferase released on ER calcium loss) secretion, thapsigargin, luminescence; series mostly up to 38.4 µM. An outline of the steps:
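The SH-SY5Y reporter protocol was run at 3 concentrations up to 38.3 uM (primary) or 11 concentrations (follow-up): 16 h compound, 100 nM thapsigargin for 4 h, then extracellular luciferase luminescence.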
For `CN(c1ncccc1CNc1nc(Nc2ccc3c(c2)CC(=O)N3)ncc1C(F)(F)F)S(C)(=O)=O`, the Potency result is “inactive”. Regarding `COc1cc2c(Nc3ccc(NC(=O)c4ccccc4)cc3)ncnc2cc1OCCCN1CCOCC1`, the Potency result was “inactive”. Same read-out and setting: in the case of `C[C@@H](Oc1cc(-n2cnc3ccc(CN4CCN(C)CC4)cc32)sc1C(N)=O)c1ccccc1C(F)(F)F` it was “inactive”.

As for `Cc1cn2cc(C(=O)N(C)CCO)cc(N[C@@H]3CCOc4cccc(C)c43)c2n1`, the Potency entry is “inactive”. On the same count and under the same terms, to `CCc1cc2c(cc1N1CCC(N3CCOCC3)CC1)C(C)(C)c1[nH]c3cc(C#N)ccc3c1C2=O` belongs “inactive”; to `CCn1nnc2c(N3CCOCC3)nc(-c3ccc(NC(=O)Nc4ccc(C(=O)N5CCN(C)CC5)cc4)cc3)nc21`, “inactive”; to `CCN1CCN(CC(=O)Nc2ccc(-c3cccc4c(=O)cc(N5CCOCC5)oc34)c3sc4ccccc4c23)CC1`, “inactive”. Consider `CC(C)(C)OC(=O)Nc1ccc(-c2cc(C(=O)NCCCCCCC(=O)NO)no2)cc1`, for which the Potency result is “inactive”. In the case of `Nc1ccc(C(=O)c2cc3c(ccc4ccccc43)[nH]2)cc1`, the Potency entry is “inactive”. For `COc1cc2c(cc1-c1c(C)noc1C)ncc1[nH]c(=O)n([C@H](C)c3ccccn3)c12`, the Potency entry is “inactive”.
